Compounds without any hit were thinned out: in the full panel of roughly 79,000, 15% have a hit. A number with no mark means an inactive call. Active and inactive are the calls of the source. Rule as the data show it: active = growth inhibition above about 70%; inactive = the rest.

The experiment in a line: NCI Yeast Anticancer Drug Screen. Data for the bub3 strain (AID 167). To be noted: S. cerevisiae bub3 mutant strain, at 50.0 µM (retest, dose inferred, filed as 5.0), active compounds read high. The method in brief:
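Yeast carrying a defined mutation is treated with each compound, and growth is compared with that of vehicle-exposed cells to give inhibition.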
Turning to `Cc1cccc(NC(=O)CCc2ccc(Cl)cc2)n1`, the growth inhibition is 0%.

As to `O=C(NNc1nc(-c2ccccc2)cs1)C(F)(F)F`, the growth inhibition was 99% (active).

As for `COc1ccc(C(=O)C(c2ccc(OC)cc2)C2(O)C(=O)Nc3c(Cl)cc(Cl)cc32)cc1` (centres undefined), the growth inhibition was -6%.

Take `CC(=O)NNc1nc(C)c(C(=O)NNC(=O)C(=O)Nc2ccc(Cl)c([N+](=O)[O-])c2)s1`: the growth inhibition was 19%.

Regarding `COc1ccc(Cc2cncc3c(O)c(OC)ccc23)cc1O`, the growth inhibition was 21%.

Turning to `Nc1ccccc1N=Nc1c(S(=O)(=O)O)cc2cc(S(=O)(=O)O)cc(O)c2c1O`, the growth inhibition was 12%.

Turning to `CCN(CC)c1c(C(=O)/C=C/c2ccc(OC)cc2)c(-c2ccccc2)nn(C)c1=O`, the growth inhibition is -4%.

Consider `O=C(O)/C=C/c1ccc(Cl)c(Cl)c1`, for which the growth inhibition is 77% (active).

For the compound `CCC12C=CCN3CC[C@@]4(c5cc([C@@]6(C(=O)OC)C[C@@H]7CN(CCc8c6[nH]c6ccccc86)C[C@](O)(CC)C7)c(OC)cc5N(C)[C@H]4[C@@](O)(C(=O)OC)[C@@H]1OC(=O)CCCCCCCCCCCN1C(=O)C=CC1=O)[C@H]32` (some centres undefined), the growth inhibition is 96% (active).

Turning to `Cc1cc(C)c(Cc2cc(C(C)(C)C)cc(C)c2O)cc1Cc1cc(C(C)(C)C)cc(C)c1O`, the growth inhibition was 26%.

In the case of `COC(=O)C(=O)/C=C(/O)c1ccc(OC)cc1`, the growth inhibition is 24%.

Take `Oc1ccc2c(c1)OCC1c3ccccc3OC21` (centres undefined): the growth inhibition is 89% (active).

Turning to `Cc1cc(N2C(=O)CCSC2=S)c([N+](=O)[O-])cc1C`, the growth inhibition is 99% (active).

As to `CCCCCCC(C)S(=O)(=O)c1ccc(C)cc1` (centres undefined), the growth inhibition was 50%.

For `S=c1sc2c(s1)SCCOCCOCCOCCS2`, the growth inhibition was 36%.

On to `N#Cc1cn(-c2c3ccccc3nc3ccccc23)c(=O)[nH]c1=O`, for which the growth inhibition is 59%.

`O=C1C=C(c2ccccc2)O/C1=C\C(=O)c1ccc(Cl)cc1`: the growth inhibition was 22%.

For the compound `O=c1[nH]c2cc(Cl)ccc2nc1/C=C(\O)c1ccc(N2CCN(c3ccc(/C(O)=C/c4nc5ccc(Cl)cc5[nH]c4=O)cc3)CC2)cc1`, the growth inhibition is -15%.

Regarding `O=C1Oc2ccccc2C(=O)/C1=C/N1C(=O)/C(=C/c2ccccc2)NC1=S`, the growth inhibition is 45%.

Regarding `CN(C)/C=C(\C(=O)c1ccccc1)n1nc(-c2ccccc2)cc1-c1ccccc1`, the growth inhibition was 38%.

As for `O=C1C(=O)c2ccccc2C(O)=C1Sc1ccccc1`, the growth inhibition is 94% (active).

As to `O=C(c1c(F)c(F)c(F)c(F)c1F)n1c(=S)n(C(=O)c2c(F)c(F)c(F)c(F)c2F)c2ccccc21`, the growth inhibition was 91% (active).

For `CCCCNCCC1(c2ccccc2)C(=O)Oc2ccccc21` (centres undefined), the growth inhibition is -12%.

With `COc1cc(/C=C/c2cc[n+](C)cc2)ccc1O`, the growth inhibition is 11%.

Consider `c1ccc(-c2ccc(-c3ccc(C4=NCCN4)cc3)o2)cc1`, for which the growth inhibition is 86% (active).

Turning to `CCCCCCCCCCCCCCNC(=O)C[N+](C)(C)Cc1ccccc1`, the growth inhibition was 99% (active).

For the compound `NC(CSSCC(N)C(=O)Nc1ccc2ccccc2c1)C(=O)Nc1ccc2ccccc2c1` (centres undefined), the growth inhibition was 99% (active).

As for `O=C(OCc1ccccc1)C(O)c1ccccc1` (centres undefined), the growth inhibition is -2%.

In the case of `CC(=O)CC1(O)C(=O)Nc2ccc(Br)cc21` (centres undefined), the growth inhibition is 2%.

With `S=C(S)NCCN1CCNCC1`, the growth inhibition is -11%.

For the compound `CCCCCCCC(=O)N1CCCCC1CC` (centres undefined), the growth inhibition was 17%.

As for `O=C1CCCC1C(=O)OC1CCCC1` (centres undefined), the growth inhibition was 0%.

With `CCN1CCC(O)(/C=C/c2cccc(C)c2)C(C(=O)/C=C/c2cccc(C)c2)C1` (centres undefined), the growth inhibition was 96% (active).

Take `O=C(SCCCc1ccccc1)c1cc([N+](=O)[O-])cc([N+](=O)[O-])c1`: the growth inhibition is 98% (active).

Take `O=C1C(=O)C2CC3(CC1N2Cc1ccccc1)OCCO3`: the growth inhibition is 78% (active).

As for `CNc1cc(SC)nc(N)n1`, the growth inhibition was -1%.

With `Clc1ccc(Cl)c(SCCCN2CCNCC2)c1`, the growth inhibition was 59%.

`CC(C)C(Cl)CC/C(CBr)=C(\Cl)CCl` (centres undefined): the growth inhibition was 98% (active).

For the compound `O=C(O)CNc1ccc2c(c1)Cc1cc(Br)ccc1-2`, the growth inhibition was 85% (active).

(Values after PubChem BioAssay (NCI).)
